Measured values as given in the supplement of paper PMC11732987, “Enantioselective OTUD7B fragment discovery through chemoproteomics screening and high-throughput optimisation” (Communications Chemistry, 2025).

Columns and labels:
Assay in all cases: log2 ratio of Biotin-Ahx-Ub-VS probe labelling (fragment/DMSO); higher = less target engagement (more negative = stronger competition), active = hit call of the paper (q ≤ 0.05, log2 ratio ≤ -1)
Conditions in all cases: compound concentration: 200 uM; treatment time: 3 h
USP34 = USP34 (UniProt Q70CQ2)
Summary of the method: (§1)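 Labelled DUBs from HEK293T lysate were NeutrAvidin-enriched, digested with LysC and trypsin, and run by diaPASEF LC-MS/MS. Before that, each 495 µg sample in Tris/CHAPS/IGEPAL buffer with protease inhibitors was treated in triplicate with fragment at 200 µM or vehicle for 3 h, then with Biotin-Ahx-Ub-VS at 0.5 µM final for 1 h. Values are average log2 ratios of fragment over vehicle by unpaired t-test, based on global-median-normalised Spectronaut label-free quantities from proteins with ≥2 unique peptides.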

USP36 = target: T1, USP36 (UniProt Q9P275)
T1 sequence (whole entry): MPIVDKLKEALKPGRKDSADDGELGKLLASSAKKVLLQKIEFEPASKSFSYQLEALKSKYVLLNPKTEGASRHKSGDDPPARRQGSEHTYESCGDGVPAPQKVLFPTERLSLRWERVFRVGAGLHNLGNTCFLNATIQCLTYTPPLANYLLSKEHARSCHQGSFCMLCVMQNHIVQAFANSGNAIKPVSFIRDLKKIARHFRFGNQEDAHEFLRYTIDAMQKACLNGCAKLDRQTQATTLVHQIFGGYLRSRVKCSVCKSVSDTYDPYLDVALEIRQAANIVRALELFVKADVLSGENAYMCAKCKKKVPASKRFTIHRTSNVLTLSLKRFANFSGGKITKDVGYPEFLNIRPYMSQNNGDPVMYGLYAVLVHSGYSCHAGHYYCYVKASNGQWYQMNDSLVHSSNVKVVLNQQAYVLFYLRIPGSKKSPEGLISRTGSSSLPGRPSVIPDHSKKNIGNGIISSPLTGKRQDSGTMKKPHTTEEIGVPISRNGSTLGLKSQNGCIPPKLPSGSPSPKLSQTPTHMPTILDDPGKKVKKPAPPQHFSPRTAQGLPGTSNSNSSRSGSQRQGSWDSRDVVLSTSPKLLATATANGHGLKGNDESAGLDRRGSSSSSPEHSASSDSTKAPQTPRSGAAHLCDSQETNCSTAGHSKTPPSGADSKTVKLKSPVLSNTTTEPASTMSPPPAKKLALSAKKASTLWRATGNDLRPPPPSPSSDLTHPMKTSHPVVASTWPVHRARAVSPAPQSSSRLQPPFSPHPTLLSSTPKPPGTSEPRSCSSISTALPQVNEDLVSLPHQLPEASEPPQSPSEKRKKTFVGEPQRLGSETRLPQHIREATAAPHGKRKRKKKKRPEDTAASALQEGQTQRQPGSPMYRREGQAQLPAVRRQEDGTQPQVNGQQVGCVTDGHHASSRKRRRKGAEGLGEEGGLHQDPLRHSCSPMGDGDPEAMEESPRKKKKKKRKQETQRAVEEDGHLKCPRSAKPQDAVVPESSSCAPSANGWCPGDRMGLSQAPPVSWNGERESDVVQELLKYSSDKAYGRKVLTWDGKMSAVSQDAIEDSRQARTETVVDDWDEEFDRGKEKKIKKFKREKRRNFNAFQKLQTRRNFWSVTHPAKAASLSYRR
Summary of the method: as §1

USP38 = target: T2, USP38 (UniProt Q8NB14)
T2 sequence (whole entry): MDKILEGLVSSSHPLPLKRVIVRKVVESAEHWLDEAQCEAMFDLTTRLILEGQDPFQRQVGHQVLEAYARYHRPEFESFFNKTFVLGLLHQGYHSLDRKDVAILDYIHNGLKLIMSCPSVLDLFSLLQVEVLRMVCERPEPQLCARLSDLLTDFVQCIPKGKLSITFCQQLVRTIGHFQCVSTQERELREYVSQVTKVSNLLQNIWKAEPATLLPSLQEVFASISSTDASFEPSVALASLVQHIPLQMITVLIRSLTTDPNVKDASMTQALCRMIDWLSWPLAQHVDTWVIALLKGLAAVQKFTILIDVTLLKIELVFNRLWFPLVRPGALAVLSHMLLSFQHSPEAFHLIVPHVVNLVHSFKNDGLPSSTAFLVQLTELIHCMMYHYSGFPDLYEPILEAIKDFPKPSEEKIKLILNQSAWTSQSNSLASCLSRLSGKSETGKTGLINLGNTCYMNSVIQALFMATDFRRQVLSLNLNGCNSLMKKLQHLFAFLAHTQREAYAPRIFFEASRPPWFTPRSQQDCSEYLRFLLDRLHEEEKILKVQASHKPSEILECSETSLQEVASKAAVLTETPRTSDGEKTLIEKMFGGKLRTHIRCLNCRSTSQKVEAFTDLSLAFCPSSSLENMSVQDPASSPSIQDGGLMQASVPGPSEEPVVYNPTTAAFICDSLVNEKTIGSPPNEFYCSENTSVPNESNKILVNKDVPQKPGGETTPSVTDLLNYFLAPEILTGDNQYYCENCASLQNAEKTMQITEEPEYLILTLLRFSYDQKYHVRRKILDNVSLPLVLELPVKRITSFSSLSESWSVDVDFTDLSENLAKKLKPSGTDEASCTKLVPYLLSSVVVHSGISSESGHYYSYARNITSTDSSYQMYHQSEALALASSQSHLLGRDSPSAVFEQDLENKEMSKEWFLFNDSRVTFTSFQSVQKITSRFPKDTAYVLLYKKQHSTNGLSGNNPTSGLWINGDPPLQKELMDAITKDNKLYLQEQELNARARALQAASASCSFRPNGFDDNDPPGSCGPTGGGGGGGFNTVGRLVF
Summary of the method: as §1

USP39 = target: T3, USP39 (UniProt Q53GS9)
T3 sequence (whole entry): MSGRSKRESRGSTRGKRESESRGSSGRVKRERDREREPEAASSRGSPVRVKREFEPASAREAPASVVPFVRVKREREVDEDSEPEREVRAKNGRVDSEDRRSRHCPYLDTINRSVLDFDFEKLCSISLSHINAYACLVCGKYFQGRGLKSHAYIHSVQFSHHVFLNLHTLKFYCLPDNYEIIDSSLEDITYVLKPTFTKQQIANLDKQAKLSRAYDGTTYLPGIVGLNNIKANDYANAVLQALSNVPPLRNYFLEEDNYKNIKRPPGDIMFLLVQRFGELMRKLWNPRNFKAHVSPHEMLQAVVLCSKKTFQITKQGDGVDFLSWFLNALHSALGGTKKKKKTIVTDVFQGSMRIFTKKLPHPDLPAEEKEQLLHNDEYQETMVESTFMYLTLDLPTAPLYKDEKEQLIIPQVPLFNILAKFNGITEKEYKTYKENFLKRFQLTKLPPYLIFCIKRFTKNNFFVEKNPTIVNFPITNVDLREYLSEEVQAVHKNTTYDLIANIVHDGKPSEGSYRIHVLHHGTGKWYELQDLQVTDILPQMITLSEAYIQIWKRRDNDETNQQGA
Summary of the method: as §1

USP4 = target: T4, USP4 (UniProt Q13107)
T4 sequence (whole entry): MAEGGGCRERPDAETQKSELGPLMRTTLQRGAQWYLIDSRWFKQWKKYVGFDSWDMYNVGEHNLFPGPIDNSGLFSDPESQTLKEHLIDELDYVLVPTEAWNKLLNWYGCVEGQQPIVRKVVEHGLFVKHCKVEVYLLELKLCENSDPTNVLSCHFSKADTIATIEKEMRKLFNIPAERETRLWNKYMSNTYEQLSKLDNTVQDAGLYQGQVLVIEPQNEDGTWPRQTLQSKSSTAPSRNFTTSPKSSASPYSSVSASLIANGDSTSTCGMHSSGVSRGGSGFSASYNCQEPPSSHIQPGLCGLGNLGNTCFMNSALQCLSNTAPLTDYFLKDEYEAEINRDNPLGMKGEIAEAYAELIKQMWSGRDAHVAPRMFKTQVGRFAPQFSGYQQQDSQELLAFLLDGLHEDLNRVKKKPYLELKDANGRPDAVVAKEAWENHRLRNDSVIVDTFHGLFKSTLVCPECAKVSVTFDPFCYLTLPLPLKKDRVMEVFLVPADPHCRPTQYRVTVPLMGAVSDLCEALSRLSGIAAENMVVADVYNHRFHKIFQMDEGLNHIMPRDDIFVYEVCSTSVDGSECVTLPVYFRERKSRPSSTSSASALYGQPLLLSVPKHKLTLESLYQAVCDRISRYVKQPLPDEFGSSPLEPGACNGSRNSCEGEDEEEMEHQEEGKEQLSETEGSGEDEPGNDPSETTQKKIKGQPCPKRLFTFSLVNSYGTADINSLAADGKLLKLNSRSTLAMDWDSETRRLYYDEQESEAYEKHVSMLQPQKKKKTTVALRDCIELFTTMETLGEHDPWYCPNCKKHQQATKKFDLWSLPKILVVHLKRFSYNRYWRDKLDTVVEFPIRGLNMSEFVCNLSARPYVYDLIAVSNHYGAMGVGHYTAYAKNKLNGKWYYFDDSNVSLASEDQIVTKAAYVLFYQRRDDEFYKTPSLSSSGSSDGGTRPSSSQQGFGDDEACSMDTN
Summary of the method: as §1

Measured: log2 ratio of Biotin-Ahx-Ub-VS probe labelling

Sequence of USP34 (Q70CQ2 whole entry, the tested form may be a part): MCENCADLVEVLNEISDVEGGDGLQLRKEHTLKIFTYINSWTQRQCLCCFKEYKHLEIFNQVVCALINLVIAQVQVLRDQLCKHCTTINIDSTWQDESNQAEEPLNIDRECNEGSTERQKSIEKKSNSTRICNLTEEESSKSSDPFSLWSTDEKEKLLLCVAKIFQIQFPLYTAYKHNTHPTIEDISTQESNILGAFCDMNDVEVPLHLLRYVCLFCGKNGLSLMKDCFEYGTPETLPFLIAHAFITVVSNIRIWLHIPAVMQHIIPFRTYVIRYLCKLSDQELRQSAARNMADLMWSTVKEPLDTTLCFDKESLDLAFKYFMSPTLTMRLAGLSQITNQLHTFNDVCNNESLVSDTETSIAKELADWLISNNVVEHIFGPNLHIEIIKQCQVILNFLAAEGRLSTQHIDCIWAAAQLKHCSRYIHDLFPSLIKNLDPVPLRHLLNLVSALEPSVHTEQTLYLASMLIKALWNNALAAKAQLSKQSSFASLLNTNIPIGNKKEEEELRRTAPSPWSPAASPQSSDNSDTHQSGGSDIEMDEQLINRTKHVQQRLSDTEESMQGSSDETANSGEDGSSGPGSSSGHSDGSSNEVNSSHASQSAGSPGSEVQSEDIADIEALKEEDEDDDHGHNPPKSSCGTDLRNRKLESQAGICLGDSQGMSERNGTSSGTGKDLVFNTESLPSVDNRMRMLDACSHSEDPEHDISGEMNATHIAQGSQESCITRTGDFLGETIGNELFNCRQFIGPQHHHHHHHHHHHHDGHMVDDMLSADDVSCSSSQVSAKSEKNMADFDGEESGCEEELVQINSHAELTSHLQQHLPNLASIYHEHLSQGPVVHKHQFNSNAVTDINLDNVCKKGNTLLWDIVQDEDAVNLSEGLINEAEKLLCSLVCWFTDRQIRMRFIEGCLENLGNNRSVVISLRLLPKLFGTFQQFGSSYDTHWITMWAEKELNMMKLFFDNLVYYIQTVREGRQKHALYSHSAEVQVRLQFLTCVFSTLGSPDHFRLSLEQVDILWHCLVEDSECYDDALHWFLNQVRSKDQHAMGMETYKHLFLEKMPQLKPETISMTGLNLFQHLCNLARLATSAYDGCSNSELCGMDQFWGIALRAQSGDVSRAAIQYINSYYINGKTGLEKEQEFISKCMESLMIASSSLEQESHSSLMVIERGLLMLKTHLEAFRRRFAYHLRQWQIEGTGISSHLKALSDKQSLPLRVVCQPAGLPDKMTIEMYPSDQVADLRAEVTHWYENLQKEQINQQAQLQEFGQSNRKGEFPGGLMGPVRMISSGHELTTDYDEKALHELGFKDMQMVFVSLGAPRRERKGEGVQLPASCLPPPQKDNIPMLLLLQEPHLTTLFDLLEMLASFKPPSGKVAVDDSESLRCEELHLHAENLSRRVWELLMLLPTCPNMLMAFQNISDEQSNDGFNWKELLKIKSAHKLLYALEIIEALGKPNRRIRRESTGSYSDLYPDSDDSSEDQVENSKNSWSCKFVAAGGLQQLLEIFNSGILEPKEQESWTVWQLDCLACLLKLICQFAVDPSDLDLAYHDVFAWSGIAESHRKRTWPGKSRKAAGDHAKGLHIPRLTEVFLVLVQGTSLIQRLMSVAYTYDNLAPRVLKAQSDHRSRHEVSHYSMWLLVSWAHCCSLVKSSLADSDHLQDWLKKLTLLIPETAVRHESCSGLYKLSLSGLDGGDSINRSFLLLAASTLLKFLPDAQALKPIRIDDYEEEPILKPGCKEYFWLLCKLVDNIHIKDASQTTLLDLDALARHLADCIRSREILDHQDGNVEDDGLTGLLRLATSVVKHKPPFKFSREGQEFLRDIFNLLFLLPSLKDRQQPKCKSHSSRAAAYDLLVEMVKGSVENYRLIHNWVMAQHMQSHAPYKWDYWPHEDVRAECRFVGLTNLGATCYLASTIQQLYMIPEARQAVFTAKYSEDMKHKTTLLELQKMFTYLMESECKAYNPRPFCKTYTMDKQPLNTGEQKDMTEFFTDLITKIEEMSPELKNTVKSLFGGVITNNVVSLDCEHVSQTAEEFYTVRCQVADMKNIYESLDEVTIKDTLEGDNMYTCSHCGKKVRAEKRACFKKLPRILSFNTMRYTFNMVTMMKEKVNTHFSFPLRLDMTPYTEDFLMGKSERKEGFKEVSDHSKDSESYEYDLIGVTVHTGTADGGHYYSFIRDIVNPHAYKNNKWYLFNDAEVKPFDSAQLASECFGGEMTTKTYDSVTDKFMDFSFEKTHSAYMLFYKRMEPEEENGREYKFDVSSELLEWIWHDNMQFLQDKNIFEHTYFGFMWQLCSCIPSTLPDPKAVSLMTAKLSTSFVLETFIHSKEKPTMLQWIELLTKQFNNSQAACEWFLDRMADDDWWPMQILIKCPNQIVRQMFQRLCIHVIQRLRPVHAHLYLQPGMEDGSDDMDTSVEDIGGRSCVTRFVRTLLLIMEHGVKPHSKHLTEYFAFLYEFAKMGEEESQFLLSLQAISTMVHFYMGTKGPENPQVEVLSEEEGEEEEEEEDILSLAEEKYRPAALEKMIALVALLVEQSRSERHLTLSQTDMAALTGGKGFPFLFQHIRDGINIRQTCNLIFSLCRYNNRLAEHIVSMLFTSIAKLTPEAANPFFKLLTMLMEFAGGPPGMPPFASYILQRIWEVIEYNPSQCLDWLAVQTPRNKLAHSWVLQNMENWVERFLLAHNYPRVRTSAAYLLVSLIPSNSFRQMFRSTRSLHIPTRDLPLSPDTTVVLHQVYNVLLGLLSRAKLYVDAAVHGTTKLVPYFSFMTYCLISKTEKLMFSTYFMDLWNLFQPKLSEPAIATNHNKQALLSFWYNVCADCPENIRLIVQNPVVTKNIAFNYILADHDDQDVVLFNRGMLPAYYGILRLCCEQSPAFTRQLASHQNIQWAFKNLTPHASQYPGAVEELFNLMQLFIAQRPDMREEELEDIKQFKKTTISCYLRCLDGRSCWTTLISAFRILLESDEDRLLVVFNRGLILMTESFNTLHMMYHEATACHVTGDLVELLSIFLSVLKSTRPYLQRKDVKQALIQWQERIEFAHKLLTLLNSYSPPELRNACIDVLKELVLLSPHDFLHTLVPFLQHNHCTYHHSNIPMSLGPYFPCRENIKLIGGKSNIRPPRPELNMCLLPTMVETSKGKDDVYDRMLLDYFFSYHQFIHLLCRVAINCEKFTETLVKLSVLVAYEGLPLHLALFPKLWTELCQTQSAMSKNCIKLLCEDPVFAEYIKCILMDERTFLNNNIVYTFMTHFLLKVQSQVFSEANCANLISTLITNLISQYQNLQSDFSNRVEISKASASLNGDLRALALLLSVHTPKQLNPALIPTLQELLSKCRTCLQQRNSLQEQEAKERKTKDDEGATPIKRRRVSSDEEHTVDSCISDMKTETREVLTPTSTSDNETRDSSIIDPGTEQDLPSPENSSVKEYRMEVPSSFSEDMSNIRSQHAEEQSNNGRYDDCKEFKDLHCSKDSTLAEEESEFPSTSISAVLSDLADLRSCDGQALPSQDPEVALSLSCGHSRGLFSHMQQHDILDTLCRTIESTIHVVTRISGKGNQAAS

O=C(CCl)N[C@H]1CC[C@@H](CO)CC1
inactive: USP34 -0.402 | USP36 -0.283 | USP38 -0.651 | USP39 -0.098 | USP4 -0.775
